Assay results reported in PubChem BioAssay (NCATS).
Records with an inconclusive call do not appear. Calls of active or inactive are those of the source. Calls follow the shape of the dose curve; as a rule, active = well fitted curve in the direction sought with a large enough effect; inconclusive = small, poorly fitted or top-dose-only effect, or another doubt; inactive = no such curve, though single readings can be large; an effect the other way counts as inactive or inconclusive. Non-standard residues stand in square brackets, D forms with d. Residues, ends and D or L forms follow the SMILES beside them. *: point of attachment. Nva = CCC[C@H](N)C(=O)O; Cbz = O=C(OCc1ccccc1)*

Key:
[1] = Quantitative High-Throughput drug screen in 47 multiple myeloma cell lines against the NCATS MIPE library collection: INA6_PLB cell viability assay (AID 1918965; also: nearly all actives have a fitted effect of over 55% in size)
Outline: (§1)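 Myeloma cell lines, 500 cells per well, exposed to MIPE 4.0 library compounds for 48 h at 37C, 5% CO2. Viability from ATP by CellTiter-Glo luminescence; normalised to DMSO (100%) and media-only (0%) wells.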

[2] = Quantitative High-Throughput drug screen in 47 multiple myeloma cell lines against the NCATS MIPE library collection: JJN3_DSMZ cell viability assay (AID 1918966; also: nearly all actives have a fitted effect of over 50% in size)
Outline: (§2)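 CellTiter-Glo luminescence (ATP) after 48 h compound exposure, 37C/5% CO2; 500 cells/well; MIPE 4.0 approved/investigational drugs pinned in; DMSO = 100%, media only = 0% viability.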

[3] = Quantitative High-Throughput drug screen in 47 multiple myeloma cell lines against the NCATS MIPE library collection: H1112_PLB cell viability assay (AID 1918967; also: nearly all actives have a fitted effect of over 30% in size)
Outline: as §2

[4] = Quantitative High-Throughput drug screen in 47 multiple myeloma cell lines against the NCATS MIPE library collection: Karpas25_ECACC cell viability assay (AID 1918968; also: nearly all actives have a fitted effect of over 35% in size)
Outline: as §2

[5] = Quantitative High-Throughput drug screen in 47 multiple myeloma cell lines against the NCATS MIPE library collection: KMS27_JCRB cell viability assay (AID 1918970); settings: KMS27 myeloma cells, CellTiter-Glo ATP viability, 48 h; viability (% of DMSO): at 45.8 µM (top of the series); also: nearly all actives have a fitted effect of over 30% in size
Outline: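 CellTiter-Glo luminescence after 48 h drug exposure at 37 °C; 500 cells/well, 1536-well format, pin-tool compound addition; DMSO = 100%, media-only = 0% viability.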

[6] = Quantitative High-Throughput drug screen in 47 multiple myeloma cell lines against the NCATS MIPE library collection: KMS12PE_JCRB cell viability assay (AID 1918972); also: nearly all actives have a fitted effect of over 30% in size
Outline: as §1

[7] = Quantitative High-Throughput drug screen in 47 multiple myeloma cell lines against the NCATS MIPE library collection: KMS20_JCRB cell viability assay (AID 1918973); also: nearly all actives have a fitted effect of over 45% in size
Outline: as §2

[8] = Quantitative High-Throughput drug screen in 47 multiple myeloma cell lines against the NCATS MIPE library collection: MOLP8_DSMZ cell viability assay (AID 1918977); also: nearly all actives have a fitted effect of over 45% in size
Outline: (§3)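 500 cells/well per myeloma line exposed to pinned MIPE 4.0 compounds for 48 h at 37 °C, 5% CO2. Viability read as ATP by CellTiter-Glo luminescence, normalised to DMSO-only (100%) and media-only (0%) wells.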

[9] = Quantitative High-Throughput drug screen in 47 multiple myeloma cell lines against the NCATS MIPE library collection: NCIH929_DSMZ cell viability assay (AID 1918978); also: nearly all actives have a fitted effect of over 35% in size
Outline: as §3

[10] = Quantitative High-Throughput drug screen in 47 multiple myeloma cell lines against the NCATS MIPE library collection: OCIMY1_PLB cell viability assay (AID 1918979); also: nearly all actives have a fitted effect of over 35% in size
Outline: as §3

[11] = Quantitative High-Throughput drug screen in 47 multiple myeloma cell lines against the NCATS MIPE library collection: MM1R_ATCC cell viability assay (AID 1918981); also: nearly all actives have a fitted effect of over 35% in size
Outline: as §3

[12] = Quantitative High-Throughput drug screen in 47 multiple myeloma cell lines against the NCATS MIPE library collection: LP1_DSMZ cell viability assay (AID 1918982); also: nearly all actives have a fitted effect of over 35% in size
Outline: as §3

[13] = Quantitative High-Throughput drug screen in 47 multiple myeloma cell lines against the NCATS MIPE library collection: KMS28PE_JCRB cell viability assay (AID 1918983); also: nearly all actives have a fitted effect of over 35% in size
Outline: as §3

[14] = Quantitative High-Throughput drug screen in 47 multiple myeloma cell lines against the NCATS MIPE library collection: L363_DSMZ cell viability assay (AID 1918984); also: nearly all actives have a fitted effect of over 40% in size
Outline: as §3

[15] = Quantitative High-Throughput drug screen in 47 multiple myeloma cell lines against the NCATS MIPE library collection: KMS12BM_JCRB cell viability assay (AID 1918971); also: nearly all actives have a fitted effect of over 35% in size
Outline: (§4)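 Approved and investigational drugs from MIPE 4.0 were added by pin tool to 500 cells per well. After 48 hours at 37C, ATP-based CellTiter-Glo luminescence indicated remaining viability.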

[16] = Quantitative High-Throughput drug screen in 47 multiple myeloma cell lines against the NCATS MIPE library collection: KMS26_JCRB cell viability assay (AID 1918975); also: nearly all actives have a fitted effect of over 45% in size
Outline: as §4

[17] = Quantitative High-Throughput drug screen in 47 multiple myeloma cell lines against the NCATS MIPE library collection: MMM1_PLB cell viability assay (AID 1918976); also: nearly all actives have a fitted effect of over 35% in size
Outline: as §3

[18] = Quantitative High-Throughput drug screen in 47 multiple myeloma cell lines against the NCATS MIPE library collection: MM1S_ATCC cell viability assay (AID 1918980); also: nearly all actives have a fitted effect of over 45% in size
Outline: as §3

[19] = Quantitative High-Throughput drug screen in 47 multiple myeloma cell lines against the NCATS MIPE library collection: KMS34_JCRB cell viability assay (AID 1918985); also: nearly all actives have a fitted effect of over 40% in size
Outline: as §3

[20] = Quantitative High-Throughput drug screen in 47 multiple myeloma cell lines against the NCATS MIPE library collection: KMS21BM_JCRB cell viability assay (AID 1918974); settings: ATP luminescence, 48 h; viability: at 45.8 µM (top of the series)
Outline: as §2

Measured: Potency
Potency is read from the fitted curve at half-maximal effect.

C[N+]1(C)[C@@H]2C[C@@H](OC(=O)C(O)(c3cccs3)c3cccs3)C[C@H]1[C@@H]1O[C@@H]12
not listed: [15] | [16] | [17] | [18] | [19] | [20]
inactive: all other assays above

CCC[C@@H](C=O)NC(=O)[C@H](CC(C)C)NC(=O)[C@H](CC(C)C)NC(=O)OCc1ccccc1 (Cbz-Leu-Leu-[Nva]-aldehyde)
active: [1] 0.235 µM | [2] 1.18 µM | [3] 0.418 µM | [4] 0.296 µM | [5] 0.332 µM | [15] 1.05 µM | [6] 0.296 µM | [16] 1.32 µM | [17] 3.72 µM | [8] 1.18 µM | [9] 0.296 µM | [10] 0.743 µM | [18] 0.418 µM | [11] 0.743 µM | [12] 1.32 µM | [13] 0.662 µM | [19] 0.743 µM

C=CC[C@@H]1C=C(C)C[C@H](C)C[C@H](OC)[C@H]2O[C@@](O)(C(=O)C(=O)N3CCCC[C@H]3C(=O)O[C@H](C(C)=C[C@@H]3CC[C@H](O)[C@H](OC)C3)[C@@H](C)[C@@H](O)CC1=O)[C@@H](C)C[C@@H]2OC
active: [1] 0.935 µM | [2] 0.662 µM | [3] 3.32 µM | [4] 2.96 µM | [5] 0.743 µM | [15] 1.48 µM | [6] 1.87 µM | [16] 0.935 µM | [17] 3.32 µM | [8] 1.32 µM | [9] 3.32 µM | [10] 2.64 µM | [18] 1.18 µM | [11] 0.833 µM | [13] 2.35 µM | [14] 1.18 µM

COc1cc(C(=O)NC2CCN(C)CC2)ccc1Nc1ncc2c(n1)N(C1CCCC1)CCC(=O)N2C(C)C
active: [1] 3.72 µM | [2] 8.33 µM | [3] 23.5 µM | [4] 20.9 µM | [5] 5.9 µM | [6] 13.2 µM | [7] 16.6 µM | [20] 3.72 µM | [18] 1.05 µM | [14] 16.6 µM

OCC(O)C(O)C(O)CO (configuration not stated)
active: [2] 2.96 µM
not listed: [7] | [8] | [13] | [15] | [17] | [20]
inactive: all other assays above

CO[C@@H]1[C@@H](O)[C@H](O)[C@@H](n2c3c(Cl)cccc3c3c4c(c5c6cccc(Cl)c6[nH]c5c32)C(=O)NC4=O)O[C@@H]1CO
active: [1] 0.187 µM | [2] 9.35 µM | [3] 0.418 µM | [4] 0.59 µM | [5] 0.118 µM | [15] 0.469 µM | [6] 0.743 µM | [16] 2.64 µM | [17] 5.9 µM | [8] 2.35 µM | [9] 0.833 µM | [10] 2.35 µM | [18] 0.372 µM | [11] 0.526 µM | [12] 6.62 µM | [13] 1.32 µM | [14] 1.05 µM

CCOC(=O)N1CCN([N+]([O-])=NOc2ccc([N+](=O)[O-])cc2C#N)CC1
active: [1] 1.18 µM | [2] 0.418 µM | [3] 0.526 µM | [4] 0.743 µM | [5] 0.372 µM | [15] 1.48 µM | [6] 0.833 µM | [16] 0.935 µM | [9] 2.96 µM | [18] 1.32 µM | [11] 1.32 µM | [12] 2.64 µM | [13] 1.18 µM | [14] 0.59 µM | [19] 0.526 µM

C#CCC(Cc1cnc2nc(N)nc(N)c2n1)c1ccc(C(=O)N[C@@H](CCC(=O)O)C(=O)O)cc1 (some centres not stated)
inactive: [5] | [15] | [6] | [17] | [10] | [13]
active: [1] 0.0935 µM | [2] 0.0662 µM | [3] 0.132 µM | [4] 11.8 µM | [16] 0.105 µM | [9] 0.118 µM | [18] 0.0187 µM | [11] 0.0118 µM | [12] 0.0418 µM | [19] 0.209 µM

C[C@@H](Oc1ccc2[nH]nc(C=Cc3cnn(CCO)c3)c2c1)c1c(Cl)cncc1Cl
inactive: [5] | [6]
active: [1] 0.0935 µM | [2] 8.33 µM | [3] 6.62 µM | [4] 0.743 µM | [15] 23.5 µM | [16] 8.33 µM | [8] 0.469 µM | [9] 0.235 µM | [10] 11.8 µM | [18] 6.62 µM | [11] 2.64 µM | [12] 20.9 µM | [13] 4.18 µM | [19] 0.209 µM

Nc1nc(=O)n([C@H]2C[C@H](O)[C@@H](CO)O2)cc1F
inactive: [2] | [3] | [4] | [16] | [10] | [11] | [12]
active: [1] 0.0296 µM | [5] 0.0418 µM | [6] 0.059 µM | [9] 16.6 µM | [18] 0.0074 µM
